Compounds without any hit were thinned out: in the full panel of roughly 83,000, 20% have a hit.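 Compound tested at a single concentration for 48 hours in 96-well plates; a percent growth value below 10 was scored as active.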 The source made the active and inactive calls.
Assays:
Test in all cases: NCI-60 one-dose screen, 48 h (100 = growth as untreated, 0 = no growth, -100 = all killed)
Settings in all cases: 10 µM unless noted
NCI-H23 lung = system: NCI-H23 lung
NCI-H226 lung = system: NCI-H226 lung
NCI-H322M lung = system: NCI-H322M lung
HOP-62 NSCLC = system: HOP-62 NSCLC
NCI-H460 lung = system: NCI-H460 lung
HOP-92 NSCLC = system: HOP-92 NSCLC
NCI-H522 lung = system: NCI-H522 lung
A549/ATCC NSCLC = system: A549/ATCC NSCLC
786-0 renal = system: 786-0 renal
COLO 205 colon = system: COLO 205 colon

Measured: growth

COc1cccc(C2C(C#N)=C(N)Oc3c2ccc2ccccc32)c1 (stereo not given)
active: NCI-H460 lung 8.32% | NCI-H522 lung 7.11% | COLO 205 colon -41.8%
inactive: NCI-H23 lung 28.4% | NCI-H226 lung 47.1% | NCI-H322M lung 41.7% | HOP-62 NSCLC 39.6% | HOP-92 NSCLC 46.5% | A549/ATCC NSCLC 26.2% | 786-0 renal 20.6%

Cc1cc([N+](=O)[O-])ccc1NC(=O)c1ccc2c(c1)nc(-c1ccccc1)n2C1CCCCC1
inactive: NCI-H23 lung 91.5% | NCI-H226 lung 93% | NCI-H322M lung 80% | HOP-62 NSCLC 91.8% | NCI-H460 lung 87.3% | HOP-92 NSCLC 117% | NCI-H522 lung 63.1% | A549/ATCC NSCLC 78.8% | 786-0 renal 86.7% | COLO 205 colon 73.2%

CN1CCN(Cc2ccc(NC(=O)c3cncc(C#Cc4cnc(N)c5ccc(C#N)cc45)c3)cc2C(F)(F)F)CC1
active: NCI-H23 lung -22% | NCI-H226 lung -35.1% | HOP-62 NSCLC 2.55% | NCI-H460 lung -49.3% | HOP-92 NSCLC -15.2% | NCI-H522 lung 5.63% | A549/ATCC NSCLC -53% | 786-0 renal -71.8% | COLO 205 colon -71.9%
inactive: NCI-H322M lung 26.6%

O=C(O)/C=C\C(=O)Nc1ccc2c(c1)Cc1cc(F)ccc1-2
inactive: NCI-H23 lung 95.9% | NCI-H226 lung 98.3% | NCI-H322M lung 99.7% | HOP-62 NSCLC 87.9% | NCI-H460 lung 110% | HOP-92 NSCLC 97.5% | NCI-H522 lung 90.9% | A549/ATCC NSCLC 106% | 786-0 renal 99.7% | COLO 205 colon 105%

COc1ccc(-c2cc(-c3ccc(Nc4nc(Nc5ccc(Cl)cc5)nc(Nc5ccc(Cl)cc5)n4)cc3)no2)cc1
active: HOP-92 NSCLC -28.6%
inactive: NCI-H23 lung 66.5% | NCI-H226 lung 110% | NCI-H322M lung 79.5% | HOP-62 NSCLC 100% | NCI-H460 lung 74.8% | NCI-H522 lung 84.5% | A549/ATCC NSCLC 62.5% | 786-0 renal 80.6% | COLO 205 colon 79.5%

Cc1nc2sc(C(=O)Nc3ccccc3)c(N)c2cc1C(O)c1ccccc1 (stereo not given)
active: NCI-H460 lung 4.01% | COLO 205 colon -8.82%
inactive: NCI-H23 lung 33.5% | NCI-H226 lung 64% | NCI-H322M lung 56.3% | HOP-62 NSCLC 39.6% | HOP-92 NSCLC 63.7% | NCI-H522 lung 12.8% | A549/ATCC NSCLC 24.4% | 786-0 renal 40.8%

COc1ccc(-c2ccc(-c3ccc(C(=N)N)nc3)s2)cc1
active: NCI-H23 lung -29.9% | NCI-H322M lung -19.8% | HOP-62 NSCLC -54.9% | NCI-H460 lung -85.1% | NCI-H522 lung -44.9% | A549/ATCC NSCLC -56.7% | 786-0 renal -84.2% | COLO 205 colon -52.2%
inactive: NCI-H226 lung 83.4% | HOP-92 NSCLC 77.9%

CN1CCN(Cc2ccc(NC(=O)c3cc(C#Cc4cnc(N)c5ncccc45)n(C)n3)cc2C(F)(F)F)CC1
active: NCI-H460 lung 9.09% | 786-0 renal 9.92%
inactive: NCI-H23 lung 97.8% | NCI-H226 lung 115% | NCI-H322M lung 127% | HOP-62 NSCLC 100% | HOP-92 NSCLC 103% | NCI-H522 lung 99.7% | A549/ATCC NSCLC 47.5% | COLO 205 colon 115%

CCCCCCC/C=N/NC(=O)c1ccc(-n2cc(-c3ccccc3)nn2)cc1
inactive: NCI-H23 lung 87.6% | NCI-H226 lung 85.2% | NCI-H322M lung 86.3% | HOP-62 NSCLC 95.8% | NCI-H460 lung 98.4% | HOP-92 NSCLC 87.1% | NCI-H522 lung 79.9% | A549/ATCC NSCLC 96% | 786-0 renal 92.2% | COLO 205 colon 110%

COC1CC(O)C2=C(CC3C(/C(C)=C\CC=C(C)C)CCC3(C)O2)C1=O (stereo not given)
inactive: NCI-H23 lung 97.9% | NCI-H226 lung 101% | NCI-H322M lung 101% | HOP-62 NSCLC 105% | NCI-H460 lung 104% | HOP-92 NSCLC 97.5% | NCI-H522 lung 90.1% | A549/ATCC NSCLC 95.2% | 786-0 renal 103% | COLO 205 colon 119%

Fc1ccc(/C=C/c2cc(/C=C/c3ccc(F)cc3)n(-c3cc(F)cc(F)c3)n2)cc1
inactive: NCI-H23 lung 98.3% | NCI-H226 lung 109% | NCI-H322M lung 86.5% | HOP-62 NSCLC 96% | NCI-H460 lung 107% | HOP-92 NSCLC 83% | NCI-H522 lung 61.7% | A549/ATCC NSCLC 90.8% | 786-0 renal 77.4% | COLO 205 colon 119%

Nc1ncc(-c2ccc3ncnc(N4CCc5ccc(Cl)cc54)c3c2)cn1
active: NCI-H226 lung 0.981% | NCI-H322M lung -15.4% | HOP-62 NSCLC -11.9% | NCI-H460 lung 4.03% | HOP-92 NSCLC -34.5% | NCI-H522 lung -15.7% | A549/ATCC NSCLC 0.08% | 786-0 renal -0.891% | COLO 205 colon -25.8%
inactive: NCI-H23 lung 12.4%

O=C(Nc1ccc2c(c1)-c1ccccc1C2)C1CC(=O)N(c2ccc3c(c2)OCO3)C1 (stereo not given)
inactive: NCI-H23 lung 51.6% [50 µM] | NCI-H226 lung 30.2% [50 µM] | NCI-H322M lung 55.9% [50 µM] | HOP-62 NSCLC 70.7% [50 µM] | NCI-H460 lung 32.9% [50 µM] | HOP-92 NSCLC 65% [50 µM] | NCI-H522 lung 77.5% [50 µM] | A549/ATCC NSCLC 66.7% [50 µM] | 786-0 renal 30.9% [50 µM] | COLO 205 colon 86.2% [50 µM]

O=C(Nc1ncc(Cc2ccc(Cl)cc2)s1)C1=NCCCCN1
inactive: NCI-H23 lung 99% | NCI-H226 lung 99.7% | NCI-H322M lung 94.9% | HOP-62 NSCLC 108% | NCI-H460 lung 106% | HOP-92 NSCLC 119% | NCI-H522 lung 82.1% | A549/ATCC NSCLC 109% | 786-0 renal 107% | COLO 205 colon 110%

COc1cccc(C2C3=C(COC3=O)N(CCO)c3cc4c(cc32)OCCO4)c1 (stereo not given)
active: NCI-H460 lung 5.46% | NCI-H522 lung -14.6% | COLO 205 colon -68%
inactive: NCI-H23 lung 12.5% | NCI-H226 lung 38.3% | NCI-H322M lung 39% | HOP-62 NSCLC 23.4% | HOP-92 NSCLC 27.6% | A549/ATCC NSCLC 24.6% | 786-0 renal 19.3%

COc1ccc(C(c2cc(OC)c(OC)c(OC)c2)n2cncn2)cc1O (stereo not given)
inactive: NCI-H23 lung 39.9% | NCI-H226 lung 73.4% | NCI-H322M lung 51.5% | HOP-62 NSCLC 32.2% | HOP-92 NSCLC 43.9% | NCI-H522 lung 12.8% | A549/ATCC NSCLC 18.6% | 786-0 renal 28.1%
active: NCI-H460 lung 9.82% | COLO 205 colon -1.65%

CC(=O)Cc1nsc(NC(=O)c2cc(-c3cc(Cl)ccc3Cl)oc2C)n1
inactive: NCI-H23 lung 99.5% | NCI-H226 lung 94.5% | NCI-H322M lung 104% | HOP-62 NSCLC 102% | NCI-H460 lung 103% | HOP-92 NSCLC 112% | NCI-H522 lung 90.2% | A549/ATCC NSCLC 98.8% | 786-0 renal 97% | COLO 205 colon 115%

COC(=O)c1nc(-c2ccccc2)oc1S(=O)(=O)NCC(c1ccc(Cl)cc1)N1CCCCC1 (stereo not given)
inactive: NCI-H23 lung 84.4% | NCI-H226 lung 88.5% | NCI-H322M lung 97.2% | HOP-62 NSCLC 90.9% | NCI-H460 lung 85.6% | HOP-92 NSCLC 48.8% | NCI-H522 lung 25.6% | A549/ATCC NSCLC 85.3% | 786-0 renal 59.8% | COLO 205 colon 72.1%

CCOC(=O)c1cnc2sc(-c3ccc(OC)cc3)nc2c1Cl
inactive: NCI-H23 lung 82% | NCI-H226 lung 99.2% | NCI-H322M lung 89.2% | HOP-62 NSCLC 112% | NCI-H460 lung 100% | HOP-92 NSCLC 94.7% | NCI-H522 lung 97.8% | A549/ATCC NSCLC 106% | 786-0 renal 115% | COLO 205 colon 123%

CCOC(=O)c1c(N)sc2cc(O)ccc12
inactive: NCI-H23 lung 95.2% | NCI-H226 lung 110% | NCI-H322M lung 91.1% | HOP-62 NSCLC 104% | NCI-H460 lung 112% | HOP-92 NSCLC 121% | NCI-H522 lung 80% | A549/ATCC NSCLC 99.7% | 786-0 renal 104% | COLO 205 colon 112%

C(CCCSC1=NCCN1)CCSC1=NCCN1
inactive: NCI-H23 lung 94.8% | NCI-H226 lung 107% | NCI-H322M lung 113% | HOP-62 NSCLC 93.1% | NCI-H460 lung 110% | HOP-92 NSCLC 41.4% | NCI-H522 lung 103% | A549/ATCC NSCLC 104% | 786-0 renal 97% | COLO 205 colon 121%

COc1cc2ncnc(Nc3ccc(S(=O)(=O)Nc4cc(C)on4)cc3)c2cc1OCCCN1CCOCC1
inactive: NCI-H23 lung 100% | NCI-H226 lung 94% | NCI-H322M lung 101% | HOP-62 NSCLC 95.8% | NCI-H460 lung 110% | HOP-92 NSCLC 87.4% | NCI-H522 lung 96.8% | A549/ATCC NSCLC 95.3% | 786-0 renal 107% | COLO 205 colon 106%

CNc1nc2ncc(-c3c(C)noc3C)cc2n1Cc1ccccc1
inactive: NCI-H23 lung 55.5% | NCI-H226 lung 56.6% | NCI-H322M lung 67.1% | HOP-62 NSCLC 41.4% | NCI-H460 lung 64.9% | NCI-H522 lung 57.1% | A549/ATCC NSCLC 54.4% | 786-0 renal 43.3% | COLO 205 colon 29.8%
active: HOP-92 NSCLC 7.09%

N#Cc1c(-c2ccc(Cl)cc2)nc(NN=Cc2cccc(Cl)c2)nc1N1CCOCC1
inactive: NCI-H23 lung 101% | NCI-H226 lung 91.6% | NCI-H322M lung 88.7% | HOP-62 NSCLC 92.7% | NCI-H460 lung 91.6% | HOP-92 NSCLC 89.3% | NCI-H522 lung 94.5% | A549/ATCC NSCLC 81.9% | 786-0 renal 70.1% | COLO 205 colon 61%

CCN1C(=O)N(CC)C2C1NC(=S)N2/N=C/C=C/c1cccs1 (stereo not given)
inactive: NCI-H23 lung 42.6% | NCI-H226 lung 64.5% | NCI-H322M lung 50.9% | HOP-62 NSCLC 51.1% | HOP-92 NSCLC 88.8% | A549/ATCC NSCLC 24.9% | 786-0 renal 43.1% | COLO 205 colon 18.3%
active: NCI-H460 lung 7.03% | NCI-H522 lung -5.25%

CC1(C)CC(=O)C2=C(C1)OC(C(=O)c1ccccc1)C2c1cccc(Oc2ccccc2)c1 (stereo not given)
inactive: NCI-H23 lung 48.5% | NCI-H226 lung 53.3% | NCI-H322M lung 75.1% | HOP-62 NSCLC 66.7% | NCI-H460 lung 51.4% | HOP-92 NSCLC 13.4% | NCI-H522 lung 38.2% | A549/ATCC NSCLC 29.9% | 786-0 renal 53.1% | COLO 205 colon 38.3%
